33 molecules from PubChem BioAssay (NCI) can be followed below.

Compounds without any hit were thinned out: in the full panel of roughly 83,000, 20% have a hit.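 Testing used 96-well plates and a 48-hour single-concentration exposure. Example: -40 means 40% of the starting cells died.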 A number with no mark means an inactive call. Activity calls are given as the source filed them. Rule for the calls: active = growth percent below 10; inactive = the rest.

The assay has as its system K-562 leukemia. The assay is described as follows: NCI-60 one-dose screen, 48 h (100 = growth as untreated, 0 = no growth, -100 = all killed). The note with it: 10 µM unless noted.
As for `CCCC[C@H](NC(=O)[C@H]1CCCCN1C)C(=O)N(C)[C@H](C[C@@H](OC(C)=O)c1nc(C(=O)N[C@@H](Cc2ccccc2)C[C@H](C)C(=O)OCC)cs1)C(C)C`, the growth is 7.31% (active).

Consider `O=C([O][Hg][CH2]C1OCCOC1[CH2][Hg][O]C(=O)c1ccccc1)c1ccccc1` (stereo not drawn), for which the growth was -36% (active).

With `Cn1cc(-c2csc(-c3cn(CCN4CCOCC4)c4ccccc34)n2)c2cccnc21`, the growth was 44.8%.

`O=C(O)c1c(Cl)n(Cc2ccc(O)cc2)c2ccc(O)cc12`: the growth was 112%.

For `CCCCCCCCCCCCCCCCCCOc1ccccc1COP(=O)(O)OOCC[N+](C)(C)C`, the growth is 1.4% (active).

Consider `CC(C)(C)N1CC1C#N` (stereo not drawn), for which the growth is 99%.

On to `COC(=O)[C@@H](C)C[C@H](Cc1ccc2ccccc2c1)NC(=O)c1csc([C@@H](C[C@H](C(C)C)N(C)C(=O)[C@@H](NC(=O)[C@H]2CCCCN2C)C(C)C)OC(C)=O)n1`, for which the growth is 25.7%.

For `CCCCC1(CCC)C(=O)NC(=S)NC1=O`, the growth is 121%.

As for `Nc1ccc(Cl)cc1`, the growth was 100%.

`COc1ccc([As]=[As]c2ccc(OC)c(NCS(=O)(=O)O)c2)cc1NCS(=O)(=O)O` (stereo not drawn): the growth is -2.74% (active).

Consider `CC1(C)C(C(=O)c2cn(CCCCF)c3ccccc23)C1(C)C`, for which the growth was 71.3%.

Regarding `O=[N+]([O-])c1ccc([Se]C2CCCCC2Cl)c([N+](=O)[O-])c1` (stereo not drawn), the growth was 105%.

Consider `COP(=O)(OC)C(O)c1ccc(Cl)cc1` (stereo not drawn), for which the growth was 117%.

Take `Cc1cnc(/C=C/C(=O)O)cc1-c1cc2c(cc1C)C(C)(C)CCC2(C)C`: the growth was 109%.

Regarding `COC(=O)[C@H](C[C@H](Cc1ccccc1)NC(=O)c1csc([C@@H](C[C@H](C(C)C)N(C)C(=O)[C@@H](NC(=O)[C@H]2CCCCN2C)C(C)C)OC(C)=O)n1)NC(=O)OCc1ccccc1`, the growth was 5.76% [8.5 µM] (active).

Consider `Cc1ccc2c(C(C[N+](=O)[O-])c3cccs3)c(-c3ccccc3)[nH]c2c1` (stereo not drawn), for which the growth was 10.8%.

As for `CCOC(=O)[C@@H](C)C[C@H](Cc1ccccc1)NC(=O)c1csc([C@@H](C[C@H](C(C)C)N(C)C(=O)[C@@H](NC(=O)[C@H]2CCCCN2C)C(C)(C)C)OC(C)=O)n1`, the growth was 5.06% (active).

In the case of `NC(=O)C(Br)c1ccccc1` (stereo not drawn), the growth is 84.3%.

As for `CC(=O)O[C@H](C[C@H](C(C)C)N(C)C(=O)[C@@H](NC(=O)[C@H]1CCCCN1C)C(C)C)c1nc(C(=O)N[C@@H](Cc2ccccc2)C[C@H](C)C(=O)O)c(CCOCc2ccccc2)s1`, the growth is 7.14% (active).

As to `O=NN1CCCc2cccc(O)c21`, the growth is 9.43% (active).

As for `C#C[C@]1(OC(=O)CCCCCC)CC[C@H]2[C@@H]3CCC4=CC(=O)CC[C@@H]4[C@H]3CC[C@@]21C`, the growth was 20.7%.

Take `CC(=O)OC1C(OC/C2=C/C3[C@@H](C(C)C)CC=C(C)[C@@H]3CC(OC(=O)/C=C/c3cn(C)cn3)[C@]3(C)C=C[C@@]2(O)O3)OCC(O)C1O` (stereo partly drawn): the growth is 15.7%.

On to `COC1CC2c3ccccc3C1C(C)=[N+]2C` (stereo not drawn), for which the growth was 110%.

On to `NC(=O)CNc1ccc([As]=[As]c2ccc(NCC(N)=O)cc2)cc1` (stereo not drawn), for which the growth was 19%.

On to `CCCCCN(CCCCC)CC(O)c1cc(Cl)ccc1OC` (stereo not drawn), for which the growth was 14.8%.

On to `ClC1=C(Cl)C(Cl)(C2(Cl)C(Cl)=C(Cl)C(Cl)=C2Cl)C(Cl)=C1Cl`, for which the growth is -24.6% (active).

Regarding `CCOC(=O)[C@@H](C)C[C@H](Cc1ccccc1)NC(=O)c1nc([C@@H](C[C@H](C(C)C)N(C)C(=O)[C@@H](NC(=O)[C@H]2CCCCN2C)C(C)C)OC(C)=O)sc1CCOCc1ccccc1`, the growth is -31.4% (active).

On to `COC(=O)N[C@H]1CCc2c(Br)c(OC)c(OC)c(OC)c2-c2ccc(SC)c(=O)cc21`, for which the growth was 6.78% (active).

Take `O=C(CC1(O)C(=O)Nc2ccc(Br)cc21)c1ccc(C(=O)NCC2CCC3(CC2)OOC2(CCCCC2)OO3)cc1` (stereo not drawn): the growth was -61% (active).

With `C=C1C(=O)O[C@H]2[C@H]1CC/C(COC(=O)C(=O)c1cn(Cc3ccccc3)c3ccccc13)=C\CC[C@@]1(C)O[C@@H]21`, the growth is 5.58% (active).

With `O=C1C2C(C(=O)[N]1[Hg][c]1cccs1)C1(Cl)C(Cl)=C(Cl)C2(Cl)C1(Cl)Cl` (stereo not drawn), the growth is -2.45% (active).

In the case of `O=C1CN=C(c2ccc(Cl)cc2)c2sccc2N1`, the growth was 88.1%.

For `O=C1NC(=O)C(=Cc2cccn2CCCCCn2c3ccccc3c(=O)c3ccccc32)C(=O)N1`, the growth is 89.1%.
